Test results reported in PubChem BioAssay.
Inconclusive results are not listed. Activity calls are given as the source filed them.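 Rule for the calls, unless noted: active = normalized viability below 100% at a tested concentration; inactive = the rest.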

What was measured:
[1] = viability loss in pontine glioma line – cell-based, SU-DIPG-XVII, MIPE5.0, CellTiter-Glo, qHTS, dose response (AID 1347060; cut-off not given, nearly all actives have AC50 up to about 26 µM;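 note: cells exposed to compound for 48 hours before viability readout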); conditions: CellTiter-Glo ATP luminescence
[2] = viability loss in pontine glioma line – cell-based, JHH-DIPG-1, MIPE4.0, CellTiter-Glo, qHTS, dose response (AID 1347062; cut-off not given, nearly all actives have AC50 up to about 27 µM;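 note: cells exposed to compound for two days before readout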); conditions: JHH-DIPG-1 viability, CellTiter-Glo ATP luminescence
[3] = viability loss in pontine glioma line – cell-based, SU-DIPG-XIII, MIPE5.0, CellTiter-Glo, qHTS, dose response (AID 1347064; cut-off not given, nearly all actives have AC50 up to about 23 µM;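 note: cells exposed to compound for 48 hours before the viability read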); conditions: CellTiter-Glo ATP luminescence
[4] = viability loss in pontine glioma line – cell-based, SU-DIPG-XXV, MIPE5.0, CellTiter-Glo, qHTS, dose response (AID 1347065; cut-off not given, nearly all actives have AC50 up to about 26 µM;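 note: cells exposed to compound for 48 hours before ATP readout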); conditions: CellTiter-Glo ATP luminescence
[5] = growth inhibition of DIPG cells – cell-based, MIPE4.0 library, CellTiter-Glo luminescence, qHTS (AID 1347066; cut-off not given, nearly all actives have AC50 up to about 30 µM;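 note: cells exposed to compound for 48 hours before readout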); conditions: SU-DIPG-VI viability, CellTiter-Glo ATP luminescence
[6] = JHH-DIPG-1 glioma cell viability, MIPE5.0 library, CellTiter-Glo luminescence, qHTS (AID 1347067; cut-off not given, nearly all actives have AC50 up to about 26 µM;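 note: cells exposed to compound for 48 hours before readout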); conditions: JHH-DIPG-1 glioma viability, CellTiter-Glo ATP luminescence
[7] = growth inhibition of DIPG cells – cell-based, MIPE5.0 library, qHTS (AID 1347068; cut-off not given, nearly all actives have IC50 up to about 30 µM;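 note: cells exposed to compound for 48 hours before viability readout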); conditions: SU-DIPG-XXV viability
[8] = viability loss with induced miR-34 in A549 – imaging, A549 dox-inducible miR-34, nuclei and caspase counts, primary screen (AID 1347080;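 active = compounds whose cell count with miR-34 switched on is under 0.7 times the count with it off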); conditions: A549 miR-34 inducible, Hoechst nuclei count, 48 h
[9] = compounds altering HSF1 focus formation in cells – imaging, Selleck Cancer Library (AID 1347162; in the data active = plate-normalised HSF1 focus index below about 0.46); conditions: human cells, HSF1 nuclear foci imaging, at 10 µM; SSMD: measured here: HSF1 foci SSMD mean; cell count: measured here: cell number; plate-normalised HSF1 focus index: stronger effect = lower value
[10] = MELAS cybrid and Rieske KO viability enhancers – cell-based, MELAS cybrids, Rieske KO mouse fibroblasts, CellTiter-Glo, primary screen (AID 1508586;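 active = mean z-score across replicates of 1.96 or higher in either the MELAS or the Rieske mutant cell line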;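 note: z relative to plate mean and SD of compound and empty wells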); conditions: low glucose
[11] = drug combination growth inhibition, ovarian cancer – cell-based, oncology-focused library, rucaparib conditional, profiling panel (AID 1508598); conditions: patient-derived ovarian cancer cells, CellTiter-Glo viability, 144 h, stronger effect = lower value

Nc1ccccc1NC(=O)c1ccc(CNc2nccc(-c3cccnc3)n2)cc1
0.733: fold change ([8]; measured here: relative caspase fold change +Dox/-Dox)
active: AC50 [1] 2630 nM | AC50 [2] 1480 nM | AC50 [3] 1480 nM | AC50 [4] 590 nM | AC50 [5] 1180 nM | AC50 [6] 1180 nM | IC50 [7] 2630 nM | viability ([11]; at 0.0195 µM, OCI-P5x cells, without rucaparib) 96.7% | viability ([11]; at 0.0781 µM, OCI-P5x cells, without rucaparib) 94.4% | viability ([11]; at 0.313 µM, OCI-C5x cells, with rucaparib 10 µM, 100% = cells with rucaparib alone) 67.3% | viability ([11]; at 0.313 µM, OCI-C5x cells, without rucaparib) 71.1% | viability ([11]; at 0.313 µM, OCI-P5x cells, with rucaparib 20 µM, 100% = cells with rucaparib alone) 72% | viability ([11]; at 0.313 µM, OCI-P5x cells, without rucaparib) 77.1% | viability ([11]; at 1.25 µM, OCI-C5x cells, with rucaparib 10 µM, 100% = cells with rucaparib alone) 6.09% | viability ([11]; at 1.25 µM, OCI-C5x cells, without rucaparib) 5.69% | viability ([11]; at 1.25 µM, OCI-P5x cells, with rucaparib 20 µM, 100% = cells with rucaparib alone) 15.2% | viability ([11]; at 1.25 µM, OCI-P5x cells, without rucaparib) 19.7%
1740: cell count ([8]; measured here: total cells with miR-34 induction, stronger effect = lower value)
-2.11: z-score ([10]; Rieske KO mouse fibroblast survival, CellTiter-Glo 72 h)
2.12: SSMD [9]
1500: cell count ([8]; measured here: total cells without miR-34 induction)
7260: cell count [9]
inactive: fold change ([8]; stronger effect = lower value, cell number ratio, induced over uninduced) 1.16 | plate-normalised HSF1 focus index [9] 1.13 | z-score ([10]; MELAS cybrid survival, CellTiter-Glo 48 h, stronger effect = higher value) -0.546 | viability ([11]; at 0.000305 µM, OCI-C5x cells, with rucaparib 10 µM, 100% = cells with rucaparib alone) 107% | viability ([11]; at 0.000305 µM, OCI-C5x cells, without rucaparib) 111% | viability ([11]; at 0.000305 µM, OCI-P5x cells, with rucaparib 20 µM, 100% = cells with rucaparib alone) 122% | viability ([11]; at 0.000305 µM, OCI-P5x cells, without rucaparib) 119% | viability ([11]; at 0.00122 µM, OCI-C5x cells, with rucaparib 10 µM, 100% = cells with rucaparib alone) 112% | viability ([11]; at 0.00122 µM, OCI-C5x cells, without rucaparib) 110% | viability ([11]; at 0.00122 µM, OCI-P5x cells, with rucaparib 20 µM, 100% = cells with rucaparib alone) 110% | viability ([11]; at 0.00122 µM, OCI-P5x cells, without rucaparib) 116% | viability ([11]; at 0.00488 µM, OCI-C5x cells, with rucaparib 10 µM, 100% = cells with rucaparib alone) 118% | viability ([11]; at 0.00488 µM, OCI-C5x cells, without rucaparib) 115% | viability ([11]; at 0.00488 µM, OCI-P5x cells, with rucaparib 20 µM, 100% = cells with rucaparib alone) 107% | viability ([11]; at 0.00488 µM, OCI-P5x cells, without rucaparib) 108% | viability ([11]; at 0.0195 µM, OCI-C5x cells, with rucaparib 10 µM, 100% = cells with rucaparib alone) 119% | viability ([11]; at 0.0195 µM, OCI-C5x cells, without rucaparib) 117% | viability ([11]; at 0.0195 µM, OCI-P5x cells, with rucaparib 20 µM, 100% = cells with rucaparib alone) 101% | viability ([11]; at 0.0781 µM, OCI-C5x cells, with rucaparib 10 µM, 100% = cells with rucaparib alone) 110% | viability ([11]; at 0.0781 µM, OCI-C5x cells, without rucaparib) 101% | viability ([11]; at 0.0781 µM, OCI-P5x cells, with rucaparib 20 µM, 100% = cells with rucaparib alone) 103%
